Compounds without any hit were thinned out: in the full panel of roughly 83,000, 20% have a hit.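 How to read the values: 0–100, growth inhibition (40 = 60% inhibited); 0, no net growth; -100 to 0, cell death (-40 = 40% of starting cells died; -100 = all dead).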 Unmarked numbers belong to inactive results. Rule for the calls: active = growth percent below 10; inactive = the rest.

From PubChem BioAssay (NCI) come the findings set out here.

This experiment has as its system HT29 colon. The experiment is described as follows: NCI-60 one-dose screen, 48 h (100 = growth as untreated, 0 = no growth, -100 = all killed). Conditions: 10 µM unless noted.
As to `CC1CC(C)S(=O)(=O)C1` (stereo not drawn), the growth was 99.9%. In the case of `Nc1c(Br)cc(O)c2c1C(=O)c1ccccc1C2=O`, the growth was 54%. With `NC(CO)(CO)c1ccccc1`, the growth is 100%. As to `CC(C)N1CC(=O)N2CSCC2C1=O` (stereo not drawn), the growth is 119%.

For `CCNC(=O)OCCc1c2ccccc2nc2ccccc12`, the growth is 103%. The same measure for `CCN(CC)CCN1CNC(=S)NC1`: 104%; for `Oc1cc(O)c2c(c1)O[C@H](c1ccc(O)c(O)c1)[C@@H](O)C2`: 97.5%; for `CN1CCN(C(=S)S)CC1`: 75.5%. As for `O=c1[nH]c(=O)c2cc(Cl)cc(Cl)c2[nH]1`, the growth was 106%. Turning to `CCOP(=O)(NC(c1ccccc1)c1ccccc1)OCC`, the growth is 107%. Take `Cc1ccc2nc(N)nnc2c1`: the growth is 112%. In the case of `NC(=S)N/N=C/c1ccc(Cl)cc1`, the growth was 108%. As to `CC(=O)C1C(=O)C(=O)N(c2ccc(Cl)c(Cl)c2)C1=O` (stereo not drawn), the growth was 107%. On to `CN1CCCN(C(c2ccccc2)c2ccc(Cl)cc2)CC1` (stereo not drawn), for which the growth is 86.6%. For `c1ccc(-c2ccc3ccccc3c2)cc1`, the growth is 80.8%.

Consider `CCOC(=O)C(C#N)=C1CCN(C)CC1`, for which the growth is 113%. On to `Ic1cccs1`, for which the growth is 94.2%.

For the molecule `O=C(O)c1cccc(-n2ncc(Cl)c(Cl)c2=O)c1`, the growth is 113%. `CCCCn1cnc2c(=O)[nH]cnc21`: the growth was 104%. Consider `CC(=O)N(C(C)=O)c1ccc(C)cc1`, for which the growth is 105%.

`CCNCC(C)(C)O`: the growth is 109%. For the molecule `COc1cc(C(=O)NC(=S)NCc2ccncc2)cc(OC)c1OC`, the growth was 89.2%. On to `CCOc1ccc(C(=O)NCC(C)C)cc1`, for which the growth is 106%. As to `CCOC(=O)C(=O)CC(=O)c1ccccc1`, the growth was 103%. With `C=CCOc1ccc(Cl)cc1Cl`, the growth is 112%. On to `C#CCSc1nnnn1-c1ccccc1`, for which the growth was 96%. With `CCOC(=O)c1c(C)[nH]c(C)c1C=O`, the growth was 107%.

For `C/C(Cc1ccccc1)=N\O`, the growth was 101%. `Nc1cc2ccccc2c(O)c1O`: the growth is 95.8%. The result for `NNC(=O)N/N=C1\C(=O)N(c2nccs2)C(=O)C(=O)C1c1nc2ccccc2s1` (stereo not drawn) reads 94.1%; that for `S=c1nc(-c2ccccn2)c(-c2ccccn2)n[nH]1`, 103%.

`Nc1nc(Cl)cc(Cl)n1`: the growth is 86.8%. `CC1(C)C2CCC1(C)C1(C2)OCCS1` (stereo not drawn): the growth is 110%. Regarding `CC(C)(N)CO[C@H]1C[C@H]2CC[C@@]1(C)C2(C)C`, the growth is 101%.

Consider `COC(=O)c1ccc([N+](=O)[O-])c(C)c1`, for which the growth was 121%. For `CCCCCCCCCc1ccc(OC(C)=O)cc1`, the growth was 102%. As to `CC(C)=CCC[C@@H](C)[C@H]1CC[C@@]2(C)C3=C(CC[C@]12C)[C@@]1(C)CC[C@H](O)C(C)(C)[C@@H]1CC3`, the growth is 90.1%.

For `CC(O)C(F)(F)C(F)(F)C(F)(F)F` (stereo not drawn), the growth is 99.9%.
